Assay results taken from the supplement of paper PMC12645437, “Orthogonal IMiD-Degron Pairs Induce Selective Protein Degradation in Cells” (ACS Chemical Biology, 2025).
The full ranking holds about 8,300 sequences; the median of “log2 fold change of degron read counts, EGFP-low vs EGFP+ sorted cells (limma voom), compound-induced degradation” is about -1.1, and the highest 2% start at about 3.2. The list comes from a sample in which the highest values are over-represented; it also holds similar and randomly drawn sequences.

T1: CRBN, Q96SW2
T1 chain: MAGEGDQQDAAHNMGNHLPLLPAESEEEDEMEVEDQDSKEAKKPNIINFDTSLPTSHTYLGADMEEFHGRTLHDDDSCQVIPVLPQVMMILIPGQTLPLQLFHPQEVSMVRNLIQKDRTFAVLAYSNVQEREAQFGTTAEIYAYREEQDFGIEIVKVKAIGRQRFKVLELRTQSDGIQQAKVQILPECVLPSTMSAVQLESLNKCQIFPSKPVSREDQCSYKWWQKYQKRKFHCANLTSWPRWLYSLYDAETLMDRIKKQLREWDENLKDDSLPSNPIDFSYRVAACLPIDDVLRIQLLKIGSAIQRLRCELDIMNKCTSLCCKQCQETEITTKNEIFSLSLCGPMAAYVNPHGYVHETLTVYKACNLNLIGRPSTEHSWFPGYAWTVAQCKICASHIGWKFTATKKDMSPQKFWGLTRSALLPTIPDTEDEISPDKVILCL

B1: 46F_47D_49P_50I_52G_53A_54E_55F_67L_, Q9UKT9 (peptide)
chain: FDCPICGAEFTQKGNLLRHIKL
B2: 46F_47D_49N_50V_52G_53A_54L_55F_67L_, Q9UKT9 (peptide)
chain: FDCNVCGALFTQKGNLLRHIKL
B3: 46F_47R_49P_50I_52G_53H_54E_55F_67L_, Q9UKT9 (peptide)
chain: FRCPICGHEFTQKGNLLRHIKL
B4: 46F_47T_49E_50Q_52G_53A_54H_55F_67L_, Q9UKT9 (peptide)
chain: FTCEQCGAHFTQKGNLLRHIKL
B5: 46F_47V_49N_50Q_52G_53H_54N_55F_67L_, Q9UKT9 (peptide)
chain: FVCNQCGHNFTQKGNLLRHIKL
B6: 46F_47I_49E_50I_52G_53A_54K_55F_67L_, Q9UKT9 (peptide)
chain: FICEICGAKFTQKGNLLRHIKL
B7: 46F_47V_49E_50I_52G_53A_54K_55F_67L_, Q9UKT9 (peptide)
chain: FVCEICGAKFTQKGNLLRHIKL
B8: 46F_47M_49E_50I_52G_53A_54K_55F_67L_, Q9UKT9 (peptide)
chain: FMCEICGAKFTQKGNLLRHIKL
B9: 46F_47G_49E_50I_52G_53A_54K_55F_67L_, Q9UKT9 (peptide)
chain: FGCEICGAKFTQKGNLLRHIKL
B10: 46F_47T_49E_50I_52G_53A_54K_55F_67L_, Q9UKT9 (peptide)
chain: FTCEICGAKFTQKGNLLRHIKL
B11: 46F_47R_49E_50I_52G_53A_54K_55F_67L_, Q9UKT9 (peptide)
chain: FRCEICGAKFTQKGNLLRHIKL
B12: 46F_47A_49E_50I_52G_53A_54K_55F_67L_, Q9UKT9 (peptide)
chain: FACEICGAKFTQKGNLLRHIKL
B13: 46F_47W_49E_50I_52G_53A_54K_55F_67L_, Q9UKT9 (peptide)
chain: FWCEICGAKFTQKGNLLRHIKL
B14: 46F_47F_49N_50Q_52G_53A_54A_55F_67L_, Q9UKT9 (peptide)
chain: FFCNQCGAAFTQKGNLLRHIKL
B15: 46L_47M_49P_50I_52G_53F_54I_55C_67L_, Q9UKT9 (peptide)
chain: LMCPICGFICTQKGNLLRHIKL
B16: 46L_47R_49N_50Q_52G_53F_54G_55C_67L_, Q9UKT9 (peptide)
chain: LRCNQCGFGCTQKGNLLRHIKL
B17: 46F_47F_49S_50V_52G_53H_54E_55F_67L_, Q9UKT9 (peptide)
chain: FFCSVCGHEFTQKGNLLRHIKL
B18: 46F_47C_49P_50I_52G_53A_54M_55F_67L_, Q9UKT9 (peptide)
chain: FCCPICGAMFTQKGNLLRHIKL
B19: 46F_47S_49N_50Q_52G_53H_54T_55F_67L_, Q9UKT9 (peptide)
chain: FSCNQCGHTFTQKGNLLRHIKL
B20: 46F_47M_49N_50V_52G_53A_54D_55F_67L_, Q9UKT9 (peptide)
chain: FMCNVCGADFTQKGNLLRHIKL
B21: 46L_47Y_49P_50I_52G_53F_54I_55C_67L_, Q9UKT9 (peptide)
chain: LYCPICGFICTQKGNLLRHIKL
B22: 46F_47S_49N_50V_52G_53A_54P_55F_67L_, Q9UKT9 (peptide)
chain: FSCNVCGAPFTQKGNLLRHIKL
B23: 46F_47K_49E_50I_52G_53A_54G_55F_67L_, Q9UKT9 (peptide)
chain: FKCEICGAGFTQKGNLLRHIKL
B24: 46F_47S_49E_50I_52G_53A_54G_55F_67L_, Q9UKT9 (peptide)
chain: FSCEICGAGFTQKGNLLRHIKL
B25: 46F_47V_49E_50I_52G_53A_54G_55F_67L_, Q9UKT9 (peptide)
chain: FVCEICGAGFTQKGNLLRHIKL
B26: 46F_47M_49E_50I_52G_53A_54G_55F_67L_, Q9UKT9 (peptide)
chain: FMCEICGAGFTQKGNLLRHIKL
B27: 46F_47C_49E_50I_52G_53A_54G_55F_67L_, Q9UKT9 (peptide)
chain: FCCEICGAGFTQKGNLLRHIKL
B28: 46F_47I_49P_50I_52G_53R_54G_55F_67L_, Q9UKT9 (peptide)
chain: FICPICGRGFTQKGNLLRHIKL

Biological target: T1, CRBN, Q96SW2
Experiment: log2 fold change of degron read counts, EGFP-low vs EGFP+ sorted cells (limma voom), compound-induced degradation; higher = more compound-induced degradation of the degron-EGFP fusion; degrons are variants of IKZF1/3 zinc finger 2; compound dose not given here
Conditions: Jurkat, 18 h
[1] = compound: compound 19 (5-tert-butyl-thalidomide)
[2] = compound: compound 22 (5-morpholino-thalidomide)
[3] = compound: compound 33 (diphenyl IMiD analogue)
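Also: pooled lentiviral library of zinc finger degron-EGFP fusions in mCherry-positive Jurkat cells, FACS-sorted after compound exposure, with degron abundance counted by next-generation sequencing.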

Row | Sequence | log2 fold change of degron read counts [1] | log2 fold change of degron read counts [2] | log2 fold change of degron read counts [3] | log2 fold change of degron read counts (compound: thalidomide)
1 | B1 | -0.0781 | -0.933 | 1.14 | 0.579
2 | B2 | -2.45 | -2.67 | -0.75 | -0.856
3 | B3 | -2.68 | -2.48 | -1.5 | -1.35
4 | B4 | -1.82 | -1.63 | -0.151 | -0.624
5 | B5 | -3 | -3.4 | -2.99 | -3.15
6 | B6 | 0.419 | 2.07 | 0.709 | 2.61
7 | B7 | 1.42 | 1.89 | 0.387 | 3.07
8 | B8 | 0.747 | -0.267 | 0.58 | 1.27
9 | B9 | 3.49 | 1.63 | -1.11 | 1.73
10 | B10 | 0.913 | 1.9 | 0.245 | 2.71
11 | B11 | -0.269 | -0.354 | 0.56 | 1.68
12 | B12 | 3.82 | 1.86 | -1.82 | 1.35
13 | B13 | 3.96 | 3.75 | 1.53 | 1.31
14 | B14 | -1.05 | -0.697 | -0.811 | -1.91
15 | B15 | -0.334 | 0.292 | 2.06 | 1.27
16 | B16 | -1.13 | -1.8 | -1.41 | -1.08
17 | B17 | -2.81 | -3.34 | -3.2 | -2.56
18 | B18 | 1.6 | 1.26 | 2.22 | 1.23
19 | B19 | -2.44 | -2.51 | -2.85 | -2.59
20 | B20 | -2.78 | -2.8 | 1.31 | -1.76
21 | B21 | 2.94 | 2.9 | 1.98 | 0.937
22 | B22 | 0.819 | 0.453 | -0.105 | 0.146
23 | B23 | 2.69 | -0.466 | -0.772 | 0.328
24 | B24 | 3.39 | 1.57 | 1.23 | 0.613
25 | B25 | 1.53 | 3.07 | 1.92 | 3.23
26 | B26 | 2.81 | 1.95 | 2.73 | 1.31
27 | B27 | 3.68 | 2.09 | 1.63 | 1.42
28 | B28 | -2.06 | -1.04 | -0.776 | 0.0621
